From PubChem BioAssay
Myeloid diff 2 – induction of myeloid progenitor differentiation, primary screen, cell-based, flow cytometry, MLPCN library; ER-HoxA9 myeloid progenitors, lysozyme-GFP differentiation; calls only at 10 µM; 360,000 compounds, 1% hits; AID 624256, 2012;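 active means normalized GFP-positive differentiation at or above the plate's own cutoff, the solvent-only control mean plus 3 SD; inconclusive means no clear call, values can overlap the other calls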;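 further: cells exposed to compound for four days before flow analysis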
Exocytosis inh – LAMP-1 surface exposure blockers, TALL-104 cells – cell-based, flow cytometry, MLPCN library, primary screen. TALL-104 LAMP-1 surface exposure; cells stimulated with thapsigargin and PMA. inhibition, % at 10 µM. 360,000 compounds, 0.66% hits. AID 651702, 2012;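 active means inhibition above about 55%, limit read from the data; inconclusive means no clear call, values can overlap the other calls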
GC-B act – human GC-B receptor activators, primary screen, HEK293 GC-B cells, cGMP TR-FRET, EC30 CNP | 0% at EC30 CNP, 100% saturating CNP | activation, % at 10 µM | Atrial natriuretic peptide receptor 2 (Homo sapiens), P20594 | 370,000 compounds, 0.11% hits;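 active means activation at 10 µM reaching about 35% in either raw or pattern-adjusted values, limit read from the data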
NPR1 activator – GC-A stimulated cGMP production enhancers – HEK293 GC-A cells, cGMP TR-FRET, EC30 ANP, primary screen; AID 1671463, 2021; activation, % at 10 µM; 0% at EC30 ANP, 100% saturating ANP; 370,000 compounds, 0.14% hits; in the data active means activation above about 40%
Active calls of the source: *; i = inactive; u = inconclusive; x = no result shown; + = active, no number. Only some compounds are listed: those with a hit (about 1.8% of all), similar ones and a draw of the others.

SMILES	Myeloid diff 2	Exocytosis inh	GC-B act	NPR1 activator
CCCCCCCCCCOC(=O)Cn1c(COc2ccccc2C)[n+](C)c2ccccc21	i	80*	x	x
Nc1nonc1-n1nnc(C(=O)N/N=C/c2cccnc2)c1CSc1ccc(Cl)cc1	i	62*	-4	-1
C[C@H]1COc2cc(N3CCSCC3)ccc2S(=O)(=O)N1C	x	x	-5	2
O=C(NCc1ccccc1)C1C(c2ccc3c(c2)OCO3)=Nc2ccccc2N1C(=O)c1ccccc1 (centres undefined)	i	-2	1	0
COc1ccc(Cn2ccc3ccc(-c4ccc5ccn(C(=O)c6cccc(OC)c6)c5c4)cc32)cc1	x	x	-1	0
N#CCCN/N=C(/Cc1nc2ccccc2[nH]1)c1cccc(Cl)c1	+	-2	4	3
COc1ccccc1C(=O)NC1CCCCN(Cc2cccc(Cl)c2)C1=O (centres undefined)	x	x	0	0
COc1ccc(CC(=O)Nc2cccc(-c3nnc(-c4ccc(C)cc4)o3)c2)cc1OC	i	88*	-2	-9
O=C(NCc1cc(C(F)(F)F)ccc1Cl)c1cccc2c1C(=O)c1ccc(N3CCC(N4CCCCC4)CC3)cc1S2(=O)=O	+	30	10	8
CCCS(=O)(=O)c1nc(S(=O)(=O)c2ccc(C)cc2)c(N2CC(C)OC(C)C2)s1 (centres undefined)	i	10	2	-3
Cc1cccc(-c2c(NC(=O)c3ccco3)oc3c(C)cccc3c2=O)c1	+	25	0	-6
O=C(CN1C(=O)CCC1=O)Nc1nc(-c2ccc(Cl)s2)cs1	i	0	1	54*
CC(=O)N1CCc2cc(S(=O)(=O)NCCC(=O)N(C)Cc3ccccc3F)ccc21	x	x	-3	0
CN1C(=O)NC(c2ccccc2[N+](=O)[O-])C2=C1CCCC2=O (centres undefined)	+	3	-2	-1
O=S(=O)(c1ccccc1Br)N(Cc1cn(Cc2ccccc2)nn1)C1CC1	x	x	6	1
CCCCc1ccc(-c2noc(CCC(=O)NCC)n2)cc1	x	x	-6	-7
Cn1cccc1CC(=O)NN=Cc1cccc(F)c1	x	x	-10	-1
Cc1[nH]nc(N=CC2=C(O)CC(c3ccco3)CC2=O)c1-c1ccc(Cl)cc1 (centres undefined)	i	98*	0	3
Cc1ccc(CC(=O)N(C)CC(=O)Nc2ccc(N3CCOCC3)cc2)cc1C	i	-2	-2	1
COCCn1c(-c2ccc(-c3ccccc3Cl)o2)nc2c1c(=O)[nH]c(=O)n2CC(C)C	i	4	36*	32
NC(=S)N=Nc1c(O)n(CCCl)c2ccccc12	i	0	-18	-38
C/C(=N/NC(=O)CNc1ccc(C)cc1)c1ccc(Cl)cc1	i	2	-1	8
Cc1c(Cl)sn(-c2ccc(Cl)cc2)c1=O	u	92*	-4	13
Cc1cccc(NC(=O)CSc2nc(C)nc3c2c(=O)n(C)c(=O)n3C)c1	i	8	10	6
CCOC(=O)N1CCN(C(=O)C[C@H]2C[C@@]3(C(=O)OC)C(=C[C@H](COCc4ccccc4)O[C@@H]3C)N(Cc3ccccc3)C2=O)CC1	x	x	1	0
SMILES	Myeloid diff 2	Exocytosis inh	GC-B act	NPR1 activator
Nc1c(C(=O)C2CC2)sc2nc(-c3ccccc3)cc(C(F)(F)F)c12	+	0	-2	14
CCC(=O)c1cn([C@@H](CCC(OC)OC)CC(=O)OC(C)(C)C)cc1CC	i	-7	-1	-4
NC(=O)c1sc2nc(-c3ccccc3)c3c(c2c1N)CCCC3	+	3	-1	4
Cn1c(=N)n(CC(=O)c2ccc(Br)s2)c2ccccc21	i	0	-12	-4
CCCN(CC1CC1)c1nc(C)nc2c1nnn2Cc1ccccc1	x	x	7	5
CCNC(=S)N/N=C/c1cn(Cc2ccccc2F)c2ccccc12	i	-12	44*	41*
COc1ccc(-n2cnc3cc([N+](=O)[O-])ccc32)cc1	i	-10	-6	2
C[C@H]1COc2cccc(N3CCCC3)c2S(=O)(=O)N1C	x	x	1	4
O=c1c2cc3cc4c(cc3nc2ncn1CCc1ccccc1)OCO4	x	x	-5	-4
O=S1(=O)N[C@H](Cc2ccccc2)COc2cc(F)ccc21	x	x	0	3
CCCCn1c(NC(=O)c2ccccc2Cl)c(C#N)c2nc3ccccc3nc21	+	63*	x	x
NC1=NC2(CCCCC2)N(c2cccc(Cl)c2)C(N)=N1	+	2	-3	5
Cc1ccc(NC2=NC(c3ccccc3)n3c(nc(C)cc3=O)N2)c(C)c1 (centres undefined)	i	-4	38*	29
Clc1ccc(CSc2nncn2-c2ccccn2)cc1	i	-1	9	7
CS(=O)(=O)c1nc(-c2ccccc2)cc(C(F)(F)F)n1	u	74*	x	x
COc1ccc(OC)c2sc(N3CCN(C(=O)c4ccc5ncsc5c4)CC3)nc12	i	-5	3	-2
CCCN1CCC(=O)N([C@H](CSc2ccc(OC)cc2)Cc2ccccc2)CC1	+	3	1	-1
CN1C2=N[C@H](c3ccc(Br)cc3)CC(=O)N2/C(=C\c2ccccc2)[C@@H]1c1ccccc1	x	x	-28	-31
O=[N+]([O-])c1ccccc1/C=C/CN1CCCCC1CO (centres undefined)	i	3	-5	-2
CCCCOC(=O)CSc1nnc(-c2ccc(Cl)cc2Cl)o1	i	-3	5	67*
C/C(=N\Nc1ncc(Cl)cc1Cl)c1ccccn1	i	98*	x	x
COCCN1Cc2cccc(C(=O)Nc3ccc(S(=O)(=O)N4CCCCC4)cc3)c2C1=O	+	3	-1	5
CC(C)=CCC/C(C)=C/CNC(=O)C[C@H]1C[C@H](C(=O)N2CCCCC2)[C@@]2(CCc3ccccc3)c3[nH]c4cc(CCC(=O)N(C)C)ccc4c3CCN2C1=O	+	5	1	-1
Cc1ccc(S(=O)(=O)N2CC3C(=O)C[C@@H](c4ccccc4)N(S(=O)(=O)c4ccc(CCCOCCOCCNC(=O)OC(C)(C)C)cc4)C3CC2c2ccccc2)cc1 (some centres undefined)	i	-1	1	3
Cc1cccc(OC(=O)c2sc(Cl)nc2C)c1	i	-5	6	56*
Nn1cnc2c(ncn2C2OC(CO)C(O)C2O)c1=O (centres undefined)	i	2	-1	-1
COc1ccccc1NS(=O)(=O)c1cc([N+](=O)[O-])ccc1N/N=C/c1sc(N2CCOCC2)nc1-c1ccccc1	+	1	-1	1
CC1CCCCC1NC(=O)c1cc2c(=O)n3ccccc3nc2n1C (centres undefined)	i	-1	0	13
CC(C)(C)NC(=O)C(c1cccs1)N(C(=O)c1csnn1)c1cccc(F)c1 (centres undefined)	i	-3	-5	-2
